Hits are enriched below; roughly 3.4% of the tested compounds scored in any of these assays.
SMARCA2 activ – SMARCA2 function activation, primary screen. MG213 cells, MMTV-luciferase reporter, dexamethasone, overnight. AID 652017. actives 1% (n = 370,000). activation, % at 9.1 µM; in the data active means activation above about 7.8%
Gli-Sufu block – Gli-Sufu pathway antagonism; actives 0.74% (n = 340,000); Sufu-KO-LIGHT fibroblasts, Gli luciferase reporter luminescence; inhibition, % at 5 µM; AID 588413;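 active means inhibition above about 55%, limit read from the data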
COUP-TFII inh – inhibitors of human COUP-TFII (NR2F2) | HEK293T NGFI-A luciferase reporter, luminescence | actives 0.7% (n = 370,000) | inhibition, % at 8.6 µM;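 active means inhibition above a per-plate cutoff, mean inhibition of test wells between control levels plus 3 SD, cut at about 38% in these data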;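 further: cells cotransfected with COUP-TFII expression vector driving the NGFI-A reporter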
Target sequence (P24468 whole entry, looked up): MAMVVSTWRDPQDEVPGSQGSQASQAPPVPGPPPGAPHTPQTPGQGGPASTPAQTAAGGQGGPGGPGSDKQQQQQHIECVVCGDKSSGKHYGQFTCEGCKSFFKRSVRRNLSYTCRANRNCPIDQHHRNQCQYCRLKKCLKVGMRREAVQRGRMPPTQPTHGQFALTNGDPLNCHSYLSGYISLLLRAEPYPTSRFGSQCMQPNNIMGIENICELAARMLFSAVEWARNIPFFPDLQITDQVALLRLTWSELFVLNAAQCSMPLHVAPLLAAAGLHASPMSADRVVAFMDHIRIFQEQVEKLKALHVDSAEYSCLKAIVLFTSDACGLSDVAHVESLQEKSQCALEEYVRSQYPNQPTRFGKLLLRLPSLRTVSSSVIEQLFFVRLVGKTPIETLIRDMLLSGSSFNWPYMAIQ
Cardio protect – protects H9c2 cardiomyocytes from peroxide injury; protection from H2O2 cell death, % at 20 µM; H2O2 injury protection, ATPLite, 2 h; AID 588492; actives 0.63% (n = 360,000);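 active means compounds giving at least 50% protection of heart cells from peroxide-induced death in the single-dose screen, raw or plate-pattern-corrected value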
GalR3 antagonist – blocks the human galanin receptor 3 | O60755 | HEK293 GalR3-CNG cAMP membrane potential fluorescence; galR3 body fused to GalR1 C-terminus | inhibition, % at 3 µM | actives 0.44% (n = 360,000) | AID 651719;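 active means inhibition above the screen-wide average plus 3 SD, cut at about 13% in these data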;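 further: forskolin and galanin both at EC90 stimulate the cells; cAMP rise reported by CNG channel membrane potential dye signal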
GAA850 FXN act – increases GAA850 frataxin promoter reporter activity. activation, % at 6 µM. HEK293 lucGAA850 FXN promoter luciferase reporter, 24 h; percent of 10 µM SAHA response. actives 0.56% (n = 360,000);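 active means activation above the average of all compounds screened plus 3 SD, cutoff fixed separately per campaign, cut at about 7.5% in these data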
GalR3 antag conf – confirmation of human galanin receptor 3 antagonists | actives 59% (n = 1,600) | shares compounds with GalR3 antagonist | inhibition, % at 3 µM | HEK293 GalR3 CNG cAMP biosensor, membrane potential fluorescence; galR3 fused to GalR1 carboxy tail; challenged with forskolin and galanin at EC90;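 active means inhibition above the primary screen's cutoff, the mean inhibition of all screened compounds plus 3 SD, cut at about 13% in these data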
HEK-CNG parental – parental cell agonism counter-screen for GalR3 antagonists; actives 10% (n = 1,600); HEK293-CNG parental cells, cAMP membrane potential fluorescence; normalised: DMSO wells 0%, forskolin wells 100%; activation, % at 3 µM; AID 652268; shares compounds with GalR3 antagonist; in the data active means activation above about 1.3%
Of the large screens only hits and unclear results are named; the others gave an inactive call (follow-up assays come after a bar, where shown).

COc1cc(C(=O)Nc2ccccn2)cc(OC)c1OC	none
O=C1/C(=C/c2cccs2)CCC/C1=C\c1cccs1	none
O=C(Cc1ccc(Cl)cc1)c1c[nH]c(C(=O)NCCCn2ccnc2)c1	none
CCNC(=O)NC(=O)COC(=O)CCCSc1nc2ccccc2[nH]1	none
CC1(C)CC(=O)C2=C(C1)NC1=C(C(=O)c3ccccc31)C2c1ccc(O)cc1 (centres undefined)	GalR3 antagonist 34.4 | GalR3 antag conf 60.2 | HEK-CNG parental inactive
C[C@H]1CN=C2N(CCNC(=O)CCC3CCCCC3)[C@H](Cc3ccc(O)cc3)CN21	GalR3 antagonist 17 | GalR3 antag conf inactive | HEK-CNG parental inactive
CN1CCN(Cc2c(O)ccc3occ(C(=O)c4ccccc4)c23)CC1	none
CCn1c(C)c(C(C)=O)c(N2CCN(c3ccccc3)CC2)nc1=S	GalR3 antagonist 42 | GalR3 antag conf inactive | HEK-CNG parental inactive
COc1ccccc1NC(=O)CSc1nc(N)c(-c2ccccc2)c(=O)[nH]1	GalR3 antagonist 46.4 | GalR3 antag conf 38.3 | HEK-CNG parental inactive
O=C(Nc1ccccc1)c1ccc(CN2CCc3ccccc3C2)cc1	GalR3 antagonist 92.0 | GalR3 antag conf 102.3 | HEK-CNG parental inactive
CSc1ccc(C#N)cc1NC(=O)c1ccccc1C	GalR3 antagonist 15 | GalR3 antag conf 13 | HEK-CNG parental inactive
Cc1ccc(C(=O)C(C)OC(=O)Cc2n[nH]c(=O)c3ccccc23)cc1 (centres undefined)	none
COCCCNC(=O)C(=O)Nc1ccc2c(c1)N(S(=O)(=O)c1cccs1)CCC2	GalR3 antagonist 15.5 | GalR3 antag conf inactive | HEK-CNG parental 2.1
O=S(=O)(c1ccccc1)c1ncc(C(F)(F)F)cc1Cl	GalR3 antagonist 15.4 | GalR3 antag conf 23.8 | HEK-CNG parental inactive
O=C(O)CNC(=S)N(Cc1ccccc1Cl)C1CCCCC1	GalR3 antagonist 14.4 | GalR3 antag conf inactive | HEK-CNG parental inactive
COc1cc(CNCC(O)c2ccccc2)ccc1OCc1ccc(Cl)nc1 (centres undefined)	GalR3 antagonist 26 | GalR3 antag conf 43 | HEK-CNG parental 2.3
CCOC(=O)N1CCN(C(=O)Cn2ncc3ccccc32)CC1	none
COc1ccc(S(=O)(=O)N2CCN=C2SCc2cccc(F)c2)cc1	none
Cc1[nH]c(=O)c(C#N)cc1-c1ccccc1	GalR3 antagonist 20 | GalR3 antag conf 20 | HEK-CNG parental inactive
Cc1cc(=O)[nH]c(N=N/C(=N/Nc2ccc(O)cc2)c2ccccc2)n1	none
CCOC(=O)C1CCCN(C(=O)c2ccccc2[N+](=O)[O-])C1 (centres undefined)	GalR3 antagonist 55 | GalR3 antag conf inactive | HEK-CNG parental inactive
Cc1ccc(NC2C(=O)NC(=O)NC2=O)cc1	none
COc1ccc(-c2noc(-c3ccoc3C)n2)cc1	none
COC(=O)C1CCN(C2CN(Cc3ccc(F)cc3)S(=O)(=O)C2)CC1 (centres undefined)	none (no result: Gli-Sufu block, GAA850 FXN act)
COCC(=O)N(C)C[C@@H]1Oc2ncc(Br)cc2C(=O)N([C@@H](C)CO)C[C@H]1C	none (no result: Gli-Sufu block)
O=C(N/N=C/c1c[nH]c2ccccc12)c1sc2ccccc2c1Cl	none
COC(=O)C1=CO[C@@H](O[C@@H]2O[C@H](CO)[C@@H](O)[C@H](O)[C@H]2O)C2C1C=C[C@@]2(O)CO (some centres undefined)	none (no result: GalR3 antagonist) | GalR3 antag conf inactive | HEK-CNG parental inactive
CCN(Cc1cn(Cc2ccccc2)nn1)S(=O)(=O)c1ccc(F)cc1Br	none (no result: Gli-Sufu block, Cardio protect, GalR3 antagonist, GAA850 FXN act)
Nc1ccc(OCc2ccccc2)cc1	none
O=C(NN=C1CCCC1)c1ccccc1O	none
CCC(CC)C(C(=O)NCc1ccccc1)N(C)Cc1ccc(Cl)c(Cl)c1 (centres undefined)	none (no result: Gli-Sufu block, Cardio protect, GAA850 FXN act)
O=c1[nH]c(=O)n(Cc2ccc(Oc3ccccc3)cc2)cc1Br	none (no result: Gli-Sufu block)
COc1cc2c(cc1OC)C(Nc1ccccc1)=NC(C)(C)C2	none
COc1ccc(-c2cn(-c3ccc(C)c(Cl)c3)c(=S)[nH]2)cc1OC	GalR3 antagonist 41 | GalR3 antag conf 102 | HEK-CNG parental inactive
Cc1oc2c(c(C)cc3oc(=O)c(CC(=O)N[C@@H](CCCNC(N)=O)C(=O)O)c(C)c32)c1C	none
O=C(CSc1nc2ccccc2[nH]1)Nc1c(F)c(F)c(F)c(F)c1F	GalR3 antagonist 16 | GalR3 antag conf inactive | HEK-CNG parental inactive
O=C(CSc1nnc(Cc2ccccc2)o1)c1ccc(F)cc1	none
CC(C)(C)C(=O)NC1CCCCN(Cc2ccc(Cl)cc2)C1=O (centres undefined)	none (no result: Gli-Sufu block, Cardio protect, GalR3 antagonist, GAA850 FXN act)
COc1ccc(Nc2cc3n(c(=O)n2)CCc2cc(OC)c(OC)cc2-3)cc1	GalR3 antagonist 21 | GalR3 antag conf 59 | HEK-CNG parental inactive
Cc1ccc(C)c(N(C)C(=O)c2cc3c(=O)[nH]c4ccc(C)cc4c3s2)c1	GalR3 antagonist 16 | GalR3 antag conf 19 | HEK-CNG parental 3.2
CCn1c(O)c(/C=N/N=C2CCCCC2)c2cc(C3=NNC(=O)CC3)ccc21	Cardio protect 54, GalR3 antagonist 25 | GalR3 antag conf inactive | HEK-CNG parental inactive
CCn1c(/C=N/Nc2ccc(C(=O)O)cc2)nc2ccccc21	none
O=[N+]([O-])c1cc(S(=O)(=O)c2ccc(N3CCCCC3)c([N+](=O)[O-])c2)ccc1N1CCCCC1	GalR3 antagonist 27 | GalR3 antag conf inactive | HEK-CNG parental 2.2
Cc1ccc2nc(SCC(=O)NCc3ccc(F)cc3)nc(=O)n2c1	GalR3 antagonist 18 | GalR3 antag conf inactive | HEK-CNG parental inactive
CCCCNC(=O)OCCNC(=O)NC	none
Cc1ccccc1-c1cc(C(=O)Nc2sc(C(=O)OC(C)C)c(C)c2C#N)c2ccccc2n1	GalR3 antagonist 71 | GalR3 antag conf 100 | HEK-CNG parental inactive
O=C(NCCc1ccccc1)c1cccc2c(-c3cccnc3)coc12	none (no result: Gli-Sufu block)
O=C(COc1cc(Cl)c(Cl)cc1Cl)Nc1ccncc1	GalR3 antagonist 13 | GalR3 antag conf inactive | HEK-CNG parental inactive
CN1C(=O)[C@@](O)(CC(=O)c2ccccc2)c2cc(Br)ccc21	none (no result: Gli-Sufu block, Cardio protect, GAA850 FXN act)
CCOC(=O)C(C)Sc1nc2c(cnn2-c2ccc(F)cc2)c(=O)[nH]1 (centres undefined)	none
CC(C)c1ccc(/C=C/C(=O)NC(=S)Nc2ccc(CN3CCOCC3)cc2)cc1	GalR3 antagonist 46.3 | GalR3 antag conf 75.2 | HEK-CNG parental 22.0
COC(=O)[C@H]1C[C@@]2(N3CCCCC3)c3ccccc3N[C@H]2N1S(=O)(=O)c1ccc([N+](=O)[O-])cc1	none (no result: Gli-Sufu block, Cardio protect, GalR3 antagonist, GAA850 FXN act)

Assay outcomes deposited in PubChem by several laboratories.
